Screens: PubChem BioAssay, several laboratories
HGIII-sPLA2 inh: Blocks human group III sPLA2 activity; Q9NZ20; QFRET BODIPY PC-A2 liposome hydrolysis, fluorescence; inhibition, % at 12.2 µM; hit rate 0.56% among 370,000; AID 743126;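 active means inhibition above mean plus 3 SD of compounds lying within the high and low control bounds, cut at about 19% in these data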
NRP1-CendR mod: modulators of CendR peptide binding to human neuropilin-1; O14786; FAM-RPARPAR peptide binding to NRP-1, fluorescence polarization; inhibition, % at 25 µM; hit rate 0.85% among 360,000; AID 602438;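 active means inhibition or corrected inhibition above about 18%, plus a signal ratio from 0.5 to 1.5, limit read from the data, passing the limit was not always enough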
KLK7 zymogen act: activates the human kallikrein-7 zymogen. P49862. purified proKLK7, EDANS-DABCYL substrate fluorescence; 100% is mature enzyme control, 0% vehicle. activation, % at 7 µM. hit rate 0.9% among 370,000;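 active means activation above the mean of all tested compounds plus 3 SD, computed per campaign excluding outliers beyond control limits, cut at about 13% in these data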
ADAM17 inh: ADAM17 inhibition, QFRET primary screen. recombinant ADAM17, EDANS/DABCYL FRET peptide cleavage. inhibition, % at 6.95 µM. hit rate 0.83% among 370,000. AID 720648;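 active means inhibition above the mean of compounds lying between control limits plus 3 SD, set per campaign, cut at about 8.5% in these data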
ADAM10 inh: inhibitors of human ADAM10; O14672; inhibition, % at 7 µM; hit rate 0.62% among 370,000; recombinant ADAM10, EDANS/DABCYL FRET peptide cleavage, 3 h;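 active means inhibition above a per-campaign cutoff equal to the mean of compounds falling between control-based bounds plus 3 SD, cut at about 20% in these data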
Large screens that a line does not name were inactive. Compounds with a hit are over-represented: about 3.4% of the library has one in this group of screens.

CCc1ccc(S(=O)(=O)/N=C2\C=C(Nc3cccc(C(=O)O)c3)C(=O)c3ccccc32)cc1	NRP1-CendR mod 41
Cc1c(C)n2c(SCC(=O)N3CCC(C)CC3)nnc2[nH]c1=O	NRP1-CendR mod 24
Cc1cc(NC(=O)CCC(=O)N(Cc2ccco2)C2(C(=O)NC3CCCC3)CCCCC2)no1	NRP1-CendR mod 19
COc1ccc(CNCC#Cc2ccc(C)cc2)c(OC)c1	none (no result: NRP1-CendR mod)
CC[C@]12c3[nH]c4cc(-c5ccco5)ccc4c3CCN1C(=O)[C@@H](CC(=O)NC(C)(C)C)C[C@@H]2C(=O)N1CCN(C(=O)c2ccco2)CC1	KLK7 zymogen act 115.8
CC1CCCCN1Cc1c(O)ccc2c(=O)c(-c3ccc(Br)cc3)coc12 (stereo unspecified)	none
CCCCN(C)c1nc(C)nc2c1nnn2Cc1ccccc1	none (no result: NRP1-CendR mod)
Cn1cc(C(=O)c2ccc(Cl)cc2Cl)cc1C(=O)N/N=C(\N)COc1ccccc1	NRP1-CendR mod 36
C/C=C(/C)C(=O)O[C@@H]1c2cc(OC)c(OC)c(OC)c2-c2c(cc3c(c2OC)OCO3)C[C@H](C)[C@]1(C)O	NRP1-CendR mod 28
COC(=O)CCCC1=CC2=C(c3ccccc3)C(=O)C(C)(OC(=O)C3CCCC3)C(=O)C2=CN1CC(C)C (stereo unspecified)	NRP1-CendR mod 28
CC(C)[C@H](NC(=O)c1ccc(Cl)cc1Cl)C(=O)N1CCC[C@H]1C(=O)NCCc1ccccc1Cl	none (no result: NRP1-CendR mod)
CCOC(=O)c1[nH]c2ccc(C(=O)OC)cc2c1C(=O)OCC	none
CCN(CC)C(=O)CC[C@H]1CC[C@]2(CCCN(c3ccccc3)C2)O1	none (no result: NRP1-CendR mod)
Cc1cccc(C)c1NC(=O)CN1CCN(C(=O)c2ccc(OCc3cn4ccccc4n3)cc2)CC1	NRP1-CendR mod 30
CC(C)(C)c1cc[n+](-c2[nH]c(=O)sc2/C=N/NC(=O)c2ccccc2[O-])cc1	NRP1-CendR mod 27
COc1ccc(/C=N/NC(=O)c2nn(-c3ccc(Cl)cc3)c(=O)c3c(N)scc23)cc1	NRP1-CendR mod 30
CCCOc1ccc(C(=O)NCCO)cc1	none
CCOC(=O)N1CCN(C(=O)C2CCN(S(=O)(=O)c3ccc(OCC)cc3)CC2)CC1	NRP1-CendR mod 26
Nc1cc(=O)[nH]c(SCC(=O)Nc2cc(S(=O)(=O)N3CCCCCC3)ccc2Cl)n1	none
O=C(NCC1CCCO1)c1nn2c(C(F)(F)F)cc(-c3cc(Br)cs3)nc2c1Br (stereo unspecified)	NRP1-CendR mod 35
CN1CCN(C(=O)c2cccn(Cc3cccc(Cl)c3)c2=O)CC1	none
CCCSc1ccc([C@H]2N[C@@](C)(C(=O)OC)[C@H]3C(=O)N(C)C(=O)[C@@H]23)cc1OC	NRP1-CendR mod 28
CCOc1ccc(-n2c(SCC(=O)Nc3cccc4ccccc34)nnc2-c2ccco2)cc1	none (no result: NRP1-CendR mod)
COc1cccc(-c2ncc3ccccc3c2COC(=O)c2ccc(C(F)(F)F)cc2)c1	NRP1-CendR mod 29
O=C(CCc1nc(-c2ccccc2F)no1)NCCc1cccc(F)c1	none (no result: NRP1-CendR mod)
Cc1ccc(-c2cc(C(=O)OC3CCOC3=O)c3ccccc3n2)c(C)c1 (stereo unspecified)	none
CCOc1ccc(-c2cc(C(=O)N3CCCC3)c3ccccc3n2)cc1	none (no result: HGIII-sPLA2 inh, KLK7 zymogen act, ADAM17 inh, ADAM10 inh)
COCOCCn1cc(CN2CCS(=O)(=O)N(Cc3ccc(-c4ccc(Cl)cc4)cc3)C(C(C)C)C2=O)nn1 (stereo unspecified)	none
Cc1c(C2(O)CCCCC2)[nH]c2ccccc12	none (no result: NRP1-CendR mod)
O=C(NCc1ccccc1Cl)c1cccc(NC(=O)c2ccccc2)c1	NRP1-CendR mod 18
Cc1ccc(C)c(-n2c(SCC(=O)N3CCC(C(=O)O)CC3)nnc2-c2cccc(Cl)c2)c1	NRP1-CendR mod 27
COc1ccc(CNS(=O)(=O)/C=C/c2cc(C)ccc2CNC(=O)OC(C)(C)C)cc1	none (no result: NRP1-CendR mod)
CCN(CC(=O)NCc1cccs1)S(=O)(=O)c1ccc(C(C)C)cc1	NRP1-CendR mod 32
CCN(CC)CCCN1C=C2C(=O)C(C)(OC(=O)C3CCCC3)C(=O)C(c3ccccc3)=C2C=C1CCCC(=O)OC (stereo unspecified)	NRP1-CendR mod 36
NC(=O)Nc1ccc(Oc2c(F)c(F)c(F)c(F)c2F)cc1	NRP1-CendR mod 40
O=C(c1cnn2c(C(F)(F)F)cc(-c3cccs3)nc12)N1CCN(Cc2ccccc2)CC1	none
c1cc(CNc2ccc3c(c2)OCO3)ccn1	NRP1-CendR mod 30
